# Assay: modulators of HCV replicon luciferase signal, primary screen, HCV replication inhibitor project, Huh7 cells, luciferase reporter (AID 1109);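 also: huh7 hepatoma cells harbouring a luciferase neomycin HCV replicon reporter; luciferase luminescence as measure of HCV replicon replication; test concentration not given here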
# Details: 48 h, higher = more signal
row,SMILES,z-score
1,[N-]=[N+]=Nc1ccccc1C[C@]1(C(=O)O)N=C(c2ccc(OCCCO)cc2)O[C@H]1c1ccccc1,0.939
2,CN1C(=O)[C@@]2(Cc3ccccc3)N=C(c3ccc(OCCCO)cc3)O[C@H]2c2ccccc21,-2.57
3,NC(=O)[C@@H]1[C@H]2C(=O)O[C@H](c3ccccc3)[C@H](c3ccccc3)N2[C@H](c2ccc(OCCO)cc2)[C@@]12C(=O)Nc1ccc(C#CCCO)cc12,-1.41
4,Cc1ccc(S[C@]2(C(=O)NC(C)C)CC(=O)N(Cc3ccccc3Cl)[C@@H]2c2ccc(CO)cc2)cc1,-1.81
5,CC(C)=CCCC(C)=CC(O)C1C=CC2C(=O)N(c3ccccc3)C(=O)C2N1Nc1ccccc1F (stereo not given),-1.43
6,COc1cc2c(cc1OC)CN(C(=O)[C@@H]1[C@H]3C(=O)O[C@H](c4ccccc4)[C@H](c4ccccc4)N3[C@H](c3ccc(O)cc3)[C@@]13C(=O)Nc1ccc(C#CCCO)cc13)CC2,-1.09
7,COc1cc(NN2C(C(O)C3CCCCC3)C=CC3C(=O)N(C)C(=O)C32)cc(OC)c1OC (stereo not given),-0.611
8,CC(C)C(CO)N1C(=O)[C@@H]2[C@H]3C(=O)OCC=C[C@H]3OC23C=CCN(C(C)(C)C)C(=O)[C@@H]13 (stereo not given in full),-0.425
9,COC(=O)[C@@]1(Cc2ccc(OC)cc2)[C@H]2c3cc(C(=O)N4CCCC4)n(Cc4ccc(S(C)(=O)=O)cc4)c3C[C@H]2CN1C(=O)c1ccccc1,-0.887
10,CCCNC(=O)[C@@]1(Sc2ccc(C)cc2)CC(=O)N(C2CCCCC2)[C@@H]1c1ccc(CO)cc1I,-2.45
11,CO[C@H]1O[C@H](CO)[C@@H](OC(=O)Nc2ccc(C#N)cc2)[C@@H]2OC(=O)[C@H](Cc3cccc(Br)c3)C/C=C/C[C@@H](Cc3cccc(Br)c3)C(=O)O[C@@H]12,-3.4
12,COCCOC(=O)N1C(=O)[C@@]2(c3cc(C#CC4(O)CCCCCC4)ccc31)[C@H](C(=O)N1CCN(c3ncccn3)CC1)[C@H]1C(=O)O[C@H](c3ccccc3)[C@H](c3ccccc3)N1[C@@H]2c1ccccc1OCCO,-2.22
13,CCCC=C(CCC)[C@@H](NC(=O)CCc1ccccc1)c1ccc(C(F)(F)F)cc1,-1.51
14,CC(C)[C@H]1NC(=O)[C@@]23C(=O)N[C@@H](Cc4ccccc4)C2[C@H](C)[C@@]2(C)O[C@H]2C3/C=C/CCC/C=C/CNC(=O)[C@H](Cc2ccccc2)NC1=O (stereo not given in full),-0.565
15,CCCCNC(=O)c1ccc(C#C[Si](C(C)C)(C(C)C)C(C)C)c(OC(C)=O)c1,-1.13
16,C=C(/C(=C/C[C@H](OC(=O)c1ccncc1)c1ccccc1OCCO)c1cnc2ccccc2c1)C(C)C,-2.63
17,COc1cc(NN2C(C(O)c3cc(OC)c(OC)c(OC)c3)C=CC3C(=O)N(c4ccccc4)C(=O)C32)cc(OC)c1OC (stereo not given),-1.54
18,COC(=O)[C@@]1(Cc2ccccc2)[C@H]2c3cc(C(=O)N4CCCC4)n(CCSCCO)c3C[C@H]2CN1C(=O)c1ccccc1,-1.12

row,SMILES,z-score
1,COCCOC(=O)N1C(=O)[C@@]2(c3cc(C#Cc4ccc(OC)cc4)ccc31)[C@H](c1ccc(OCCO)cc1)N1[C@H](c3ccccc3)[C@H](c3ccccc3)OC(=O)[C@H]1[C@@H]2C(=O)Nc1nc2ccccc2s1,-1.54
2,COCCOC(=O)N1C(=O)[C@@]2(c3cc(C#CCC(C(=O)OC)C(=O)OC)ccc31)[C@H](c1ccc(O)cc1)N1[C@H](c3ccccc3)[C@H](c3ccccc3)OC(=O)[C@H]1[C@@H]2C(=O)NC[C@H](O)c1ccccc1,-0.496
3,CCCCCCCCCCC(O)C1C=CC2C(=O)N(c3ccccc3)C(=O)C2N1Nc1ccccc1F (stereo not given),-0.211
4,COc1ccc(C(O)C2C=CC3C(=O)N(c4ccccc4)C(=O)C3N2Nc2ccc(C(C)C)cc2)c2ccccc12 (stereo not given),-0.716
5,O=C1C2C=CC(C(O)c3cc(C(F)(F)F)cc(C(F)(F)F)c3)N(Nc3ccccc3F)C2C(=O)N1c1ccccc1 (stereo not given),-2.74
6,C=C(CCCC)C(=O)CC[C@@H](OC(=O)c1cccnc1)c1ccc(OCCO)cc1,-2.35
7,C=C(/C(=C/C[C@@H](OC(=O)c1ccncc1)c1cccc(OCCO)c1)c1cnc2ccccc2c1)C(C)C,-1.96
8,CC(C)CNC(=O)[C@@]1(c2ccc([N+](=O)[O-])cc2)CC(=O)N(C2CCCCC2)[C@@H]1c1ccc(CO)cc1,-1.07
9,C[C@]1(C(=O)O)c2ccccc2C(=O)N(Cc2ccc(OC(F)(F)F)cc2)[C@H]1c1ccc(CO)cc1,-0.102
10,C=C(COC)C(=O)CC[C@H](OC(=O)c1cccnc1)c1ccc(CO)o1,-1.05
11,COCCOC(=O)N1C(=O)[C@@]2(c3cc(C#CCC(C(=O)OC)C(=O)OC)ccc31)[C@H](C(=O)NC[C@H](O)c1ccccc1)[C@H]1C(=O)O[C@H](c3ccccc3)[C@H](c3ccccc3)N1[C@@H]2c1ccc(O)cc1,-0.545
12,Cc1cccc([C@H]2C[C@H]3C(Br)=C[C@@H]2C(=O)[C@]32CO2)c1,-2.5
13,C=CCC(OC(C)=O)[C@@H]1[C@@H](N(Cc2ccc(-c3cccc(C(F)(F)F)c3)o2)C(=O)c2cccc3ccccc23)c2cc(OCCCO)ccc2N1C(=O)Cc1ccc(OC)cc1 (stereo not given in full),-0.72
14,CC(C)C[C@@H]1NC(=O)[C@@]23C(=O)N[C@@H](Cc4ccccc4)C2[C@H](C)[C@@]2(C)O[C@H]2C3/C=C/C/C=C\CNC(=O)[C@@H](C)NC1=O (stereo not given in full),0.0935
15,CCOC(=O)C1=CCN(S(=O)(=O)c2ccc(C)cc2)C1c1ccccc1 (stereo not given),-3.27
16,COCCOC(=O)N1C(=O)[C@@]2(c3ccccc31)[C@H](c1ccccc1OCCO)N1[C@H](c3ccccc3)[C@H](c3ccccc3)OC(=O)[C@H]1[C@@H]2C(N)=O,-2.76
17,C=C(COC)C(=O)CC[C@@H](OC(=O)c1cccnc1)c1ccccc1OCCO,-3.82

# — PubChem BioAssay
